Source: PubChem BioAssay (several laboratories)
3CLpro inhibitor = SARS-CoV 3CLpro protease inhibition | AID 1706 | 290,000 compounds, 0.14% hits | inhibition, % at 6 µM | recombinant SARS-CoV 3CLpro, quenched FRET peptide cleavage; in the data active = inhibition above about 12%
PriA SSB inh = inhibitors of Klebsiella pneumoniae PriA binding to SSB C-terminal tail | AlphaScreen SSBct-PriA binding, biotinylated peptide | inhibition, % at 33 µM | 430,000 compounds, 0.6% hits; in the data active = inhibition mostly above about 37%, no sharp cut-off; inactive = mostly below about 20%;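 note: plate controls were negative control peptide for no effect and reference peptide for full effect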
PrPC surface inh = cell surface PrPC inhibition, primary TR-FRET screen | P04156 | TR-FRET read-out | inhibition, % at 13.8 µM | 370,000 compounds, 0.43% hits | AID 720596; in the data active = inhibition above about 24%; note: 0% = median of the test wells and 100% = reference compound wells
PrP UTR inh = inhibition of PrP 5' UTR reporter expression; 340,000 compounds, 0.35% hits; cell-based PrP 5' UTR mRNA reporter, plate reader; inhibition, % (no concentration beside the values); in the data active = inhibition above about 52%; note: 0 = median of the neutral control wells
PfHsp40 yeast = restores yeast growth despite PfHsp40 toxicity. 340,000 compounds, 0.68% hits. growth rescue, % at 12.5 µM. S. cerevisiae expressing PfHsp40, growth rescue, ATP luminescence. AID 504582; in the data active = growth rescue above about 28%, passing the limit was not always enough;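 note: yeast W303a lacking pdr1 and pdr3 grown in galactose medium; growth measured after three days at 30 °C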
Vc quorum ag-1 = quorum light induction in luxS cqsA deficient V. cholerae. activation, % at 18.7 µM. 350,000 compounds, 0.16% hits. V. cholerae BH1578 lux reporter, luminescence, 6 h; in the data active = activation mostly above about 9.7%, no sharp cut-off
Vc quorum ag-2 = induces V. cholerae light production without autoinducers; shares compounds with Vc quorum ag-1; V. cholerae BH1578 lux reporter, luminescence, 6 h; activation, % at 50 µM; 620 tested, under 10 active; AID 602243; call rule not given here
HeLa 24h tox = cytotoxicity in HeLa cells at 24 hours | shares compounds with Vc quorum ag-1 | HeLa viability, CellTiter-Glo ATP luminescence | activity change, negative = cytotoxicity, % at 35 µM | 25 tested, under 10 active | AID 624140;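 active = signal drop with fitted half-maximal concentration at or below twice the highest valid dose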
Active calls of the source: *; i = inactive; ? = inconclusive; / = no result shown; + = active, no number. Compounds with a hit are over-represented: about 1.6% of the library has one in this group of screens.

SMILES	3CLpro inhibitor	PriA SSB inh	PrPC surface inh	PrP UTR inh	PfHsp40 yeast	Vc quorum ag-1	Vc quorum ag-2	others
COc1ccc(/C=N/Nc2cc(N3CCCC3)nc(N3CCCC3)n2)cc1	2	/	6	-4	?	0	/
Cc1cc(C(=O)OCC(=O)NC2CCCCC2)c(C)o1	-2	-15	-7	-14	-1	175*	660
O=C(Nc1ccc2c(c1)CCCN2C(=O)c1ccco1)C1CC1	/	10	/	/	/	/	/
C=CCN1C(=O)c2ccc(C(=O)N(CC)CC(=O)Nc3cc(Cl)ccc3C)cc2C1=O	/	3	0	-27	0	15*	0
O=C(CN1CC(c2nc(Cc3ccccc3)no2)C1)Nc1ccccc1C(F)(F)F	/	-8	/	/	/	/	/
O=C(Oc1ccc2ccc(OC(=O)N3CCOCC3)cc2c1)N1CCOCC1	3	-24	-4	-15	-1	17*	11
CCCn1nnnc1NCc1ccc(SC)cc1	-3	-3	7	-17	0	/	i
CC(C)Oc1ccc(C(=O)Nc2cc(S(=O)(=O)N3CCOCC3)ccc2N2CCOCC2)cc1	/	2	12	-20	0	2	0
O=C(CN1C(=O)CSC1=O)NC1CCCCC1	4	-10	-8	-26	0	17*	3
CCOc1ccc(C(=O)c2oc3ccccc3c2NC(=O)c2snnc2CC)cc1	/	3	/	/	/	/	/
CN(C)S(=O)(=O)CCCOc1ccc(F)cc1	/	-4	/	/	/	/	/
COc1ccc(C(=O)OCC(=O)NCCCc2ccccc2)cc1[N+](=O)[O-]	3	2	-4	-11	0	i	/
COc1ccccc1NC(=O)COc1ccc2c(c1)OCO2	-4	-14	11	-20	-1	105*	212
O=C(NCCN1CCN(c2ccc(F)cc2)CC1)c1cc(C2CC2)on1	/	-15	/	/	/	/	/
CCCCOc1ccccc1NC(=O)c1ccccc1OC	/	-25	/	/	/	/	/
COc1ccc(C2(CNC(=O)c3cc4ccccc4o3)CCCC2)cc1	/	-3	/	/	/	/	/
O=C(Cn1c(=O)oc2ccccc21)N(Cc1ccsc1)C1CC1	/	0	/	/	/	/	/
COc1ccc(NC(=O)CSc2n[nH]c(-c3ccccc3)n2)cc1	/	31	/	/	/	/	/
O=C(Nc1cccc(Cl)c1)Nc1ccc(Cl)cn1	7	-14	-4	-30	-1	32*	-1
O=C(CCc1nc(-c2ccccc2)no1)N1CCCC1	-4	-6	-2	-17	0	313*	565
CCCOC(=O)c1ccc(NC(=O)C2CCCO2)cc1 (stereo unspecified)	2	-15	-2	-57	1	17*	0
CCN(CC)CCN(C(=O)c1ccc(C(=O)c2ccccc2)cc1)c1nc2ccc(OC)cc2s1	-2	32	-2	-8	1	-1	/
O=C(c1ccc(C(=O)N2CCOCC2)nc1)N1CCOCC1	6	-12	-3	-24	1	17*	0
CCN(C(=O)c1cc2cc(OC)ccc2oc1=O)c1cccc(C)c1	3	-8	-8	-23	0	0	/
Cc1onc(-c2ccccc2)c1C(=O)Nc1nc2c(s1)CCCC2	5	9	-6	-39	3	7.6*	0
SMILES	3CLpro inhibitor	PriA SSB inh	PrPC surface inh	PrP UTR inh	PfHsp40 yeast	Vc quorum ag-1	Vc quorum ag-2	others
CC(C)(C)c1ccc(C(=O)OCC(=O)NC2CC2)cc1	/	-6	3	-19	0	26	18
CCC(C)c1ccc(C(C)NC(=S)NCc2ccc(F)cc2)cc1 (stereo unspecified)	2	1	-1	-6	-1	0	/
COC(=O)c1ccc2nc(-c3ccc4c(c3)OCO4)cn2c1	-1	-14	2	39	-1	6	/
CC(OC(=O)Cn1cnc2c1c(=O)n(C)c(=O)n2C)C(=O)c1ccccc1 (stereo unspecified)	/	-15	-4	-8	0	14	1
COc1ccc(OCC(=O)Nc2ccccc2OC)cc1	3	7	10	-4	-1	29*	175
Cc1ccc(-n2nnnc2SCC(=O)NCC2CCCO2)cc1C (stereo unspecified)	/	-12	3	-11	1	12	-101
CN1CCCc2cc(CCNC(=O)Cc3cccs3)ccc21	/	42	/	/	/	/	/
Cc1noc(C)c1NC(=O)Nc1cccc2c1O[C@H](CN(C)S(=O)(=O)c1cccs1)[C@@H](C)CN([C@H](C)CO)C2=O	/	-4	4	-13	-1	12	0
O=C(COc1ccccc1)NC1CCN(Cc2ccccc2)CC1	0	7	-7	-12	1	i	/
CCOCCCNC(=O)C(NC(=O)c1cnccn1)c1ccc(C)cc1 (stereo unspecified)	0	0	-2	-13	-1	28*	2
COc1cc(C(N)=O)cc(Br)c1OC	5	-8	-8	6	0	25*	0
Cc1c(C(=O)c2ccc(F)cc2F)c2ccccn2c1CCc1ccccn1	/	/	-11	/	/	12	0
COc1cc(OC)cc(-c2noc(C3CCN(S(=O)(=O)c4cccs4)CC3)n2)c1	/	11	/	/	/	/	/
CC(C)CC(=O)NCCn1ncc2c(N3CCN(Cc4ccccc4)CC3)ncnc21	/	0	/	/	/	/	/
Cc1cn(CC(=O)NCCCc2ccccc2)c(=O)[nH]c1=O	/	-6	-3	-14	0	0	/
COc1cc(C2N(c3ccccn3)C(=O)C3CCCN32)cc(OC)c1OC (stereo unspecified)	-2	4	6	-28	0	26*	0
COc1coc(C(=O)Nc2nc3ccc(S(C)(=O)=O)cc3s2)cc1=O	/	-13	/	/	/	/	/
COCCN(C(=O)C1CCC1)c1nnc(-c2cccnc2)s1	5	0	-3	-3	-1	14	0
O=C(Nc1c(C(=O)Nc2cccc(Cl)c2)oc2ccccc12)c1cc(-c2ccccc2)on1	/	-6	/	/	/	/	/
NC(=O)c1ccc(NC(=O)c2ccc(=O)n(Cc3ccc(F)cc3)n2)cc1	/	-11	/	/	/	/	/
Cc1nc(N2CCN(C(=O)c3ccc(Cl)s3)CC2)cc(C(F)(F)F)n1	/	-9	/	/	/	/	/
CCCCNC(=O)Nc1cc(C)on1	-4	-9	-1	-12	0	14	0
O=C(CN1CCN(CCN2C(=O)c3cccc4cccc(c34)C2=O)CC1)c1ccc(Cl)cc1	3	/	/	/	/	/	/
Cc1ccccc1NC(C)C(=O)NN=Cc1ccccc1OCc1cccc(Br)c1 (stereo unspecified)	/	11	/	/	/	/	/
C=c1c(=C2NNC(=Nc3ccc(C(=O)OCC)cc3)S2)sc2nc3n(c(=O)c12)CCC3	/	-20	/	/	/	/	/
